# Measured values from ChEMBL document CHEMBL1961873, “Compounds: GSK PKIS; Assays: Nanosyn kinase panel” (2012).
# Tests used:
# [1] = biological target: RAC-alpha serine/threonine-protein kinase (Homo sapiens) (UniProt P31749); conditions: at 0.1 µM
# [2] = biological target: RAC-alpha serine/threonine-protein kinase (Homo sapiens) (UniProt P31749); conditions: at 1 µM
# [3] = biological target: RAC-beta serine/threonine-protein kinase (Homo sapiens) (UniProt P31751); conditions: at 0.1 µM
# [4] = biological target: RAC-beta serine/threonine-protein kinase (Homo sapiens) (UniProt P31751); conditions: at 1 µM
# [5] = biological target: RAC-gamma serine/threonine-protein kinase (Homo sapiens) (UniProt Q9Y243); conditions: at 0.1 µM
# Chain of RAC-gamma serine/threonine-protein kinase (Homo sapiens) (Q9Y243 whole entry): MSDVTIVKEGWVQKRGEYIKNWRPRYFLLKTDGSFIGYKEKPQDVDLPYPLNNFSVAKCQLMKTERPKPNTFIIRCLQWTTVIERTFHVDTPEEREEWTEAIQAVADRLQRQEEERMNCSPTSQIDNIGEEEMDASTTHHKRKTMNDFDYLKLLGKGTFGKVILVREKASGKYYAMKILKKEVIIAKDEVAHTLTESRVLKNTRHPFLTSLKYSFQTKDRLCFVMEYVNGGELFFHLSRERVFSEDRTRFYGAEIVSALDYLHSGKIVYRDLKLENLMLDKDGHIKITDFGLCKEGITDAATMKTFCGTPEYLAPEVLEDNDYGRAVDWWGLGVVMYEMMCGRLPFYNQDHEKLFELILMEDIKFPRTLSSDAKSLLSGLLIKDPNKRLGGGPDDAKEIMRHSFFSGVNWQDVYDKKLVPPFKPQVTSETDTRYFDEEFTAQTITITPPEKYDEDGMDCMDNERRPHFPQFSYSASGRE
# [6] = biological target: RAC-gamma serine/threonine-protein kinase (Homo sapiens) (UniProt Q9Y243); conditions: at 1 µM
# [7] = biological target: G protein-coupled receptor kinase 6 (Homo sapiens) (UniProt P43250); conditions: at 0.1 µM
# Chain of G protein-coupled receptor kinase 6 (Homo sapiens) (P43250 whole entry, looked up): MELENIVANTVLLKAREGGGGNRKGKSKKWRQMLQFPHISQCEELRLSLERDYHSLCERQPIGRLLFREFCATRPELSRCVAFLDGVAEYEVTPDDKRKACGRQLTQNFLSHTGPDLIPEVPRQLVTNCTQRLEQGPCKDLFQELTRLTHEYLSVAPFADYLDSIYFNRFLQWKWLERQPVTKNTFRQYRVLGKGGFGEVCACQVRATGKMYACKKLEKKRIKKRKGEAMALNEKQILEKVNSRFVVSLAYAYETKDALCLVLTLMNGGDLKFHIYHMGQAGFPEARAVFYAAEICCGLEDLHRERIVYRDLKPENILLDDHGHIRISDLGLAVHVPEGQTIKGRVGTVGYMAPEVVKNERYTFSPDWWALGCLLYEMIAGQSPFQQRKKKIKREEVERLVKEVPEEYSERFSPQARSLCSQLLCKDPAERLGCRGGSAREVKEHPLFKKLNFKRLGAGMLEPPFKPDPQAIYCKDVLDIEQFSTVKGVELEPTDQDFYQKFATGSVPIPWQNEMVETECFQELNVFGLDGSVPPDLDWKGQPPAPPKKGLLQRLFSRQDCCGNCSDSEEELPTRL
# [8] = biological target: G protein-coupled receptor kinase 6 (Homo sapiens) (UniProt P43250); conditions: at 1 µM
# [9] = biological target: T1, Rhodopsin kinase GRK7 (Homo sapiens) (UniProt Q8WTQ7); conditions: at 0.1 µM
# T1 sequence (whole entry): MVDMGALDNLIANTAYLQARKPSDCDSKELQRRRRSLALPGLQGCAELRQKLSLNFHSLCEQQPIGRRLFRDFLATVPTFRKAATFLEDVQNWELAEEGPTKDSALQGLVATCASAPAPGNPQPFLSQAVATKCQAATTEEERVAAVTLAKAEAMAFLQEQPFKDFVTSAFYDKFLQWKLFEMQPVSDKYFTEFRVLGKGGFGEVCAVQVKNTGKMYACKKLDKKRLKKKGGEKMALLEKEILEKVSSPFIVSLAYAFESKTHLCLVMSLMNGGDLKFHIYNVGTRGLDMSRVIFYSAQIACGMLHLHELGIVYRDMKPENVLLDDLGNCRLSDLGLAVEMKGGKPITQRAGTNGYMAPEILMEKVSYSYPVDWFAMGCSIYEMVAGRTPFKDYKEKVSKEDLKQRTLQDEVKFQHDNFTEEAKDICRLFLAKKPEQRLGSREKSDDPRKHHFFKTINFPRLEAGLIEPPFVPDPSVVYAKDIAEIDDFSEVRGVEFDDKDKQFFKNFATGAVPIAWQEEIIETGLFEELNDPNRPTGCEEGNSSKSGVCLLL
# [10] = biological target: T1, Rhodopsin kinase GRK7 (Homo sapiens); conditions: at 1 µM
# [11] = biological target: Serine/threonine-protein kinase MRCK alpha (Homo sapiens) (UniProt Q5VT25); conditions: at 0.1 µM
# [12] = biological target: Serine/threonine-protein kinase MRCK alpha (Homo sapiens) (UniProt Q5VT25); conditions: at 1 µM
# [13] = biological target: Serine/threonine-protein kinase MRCK beta (Homo sapiens) (UniProt Q9Y5S2); conditions: at 0.1 µM
# Chain of Serine/threonine-protein kinase MRCK beta (Homo sapiens) (Q9Y5S2 whole entry): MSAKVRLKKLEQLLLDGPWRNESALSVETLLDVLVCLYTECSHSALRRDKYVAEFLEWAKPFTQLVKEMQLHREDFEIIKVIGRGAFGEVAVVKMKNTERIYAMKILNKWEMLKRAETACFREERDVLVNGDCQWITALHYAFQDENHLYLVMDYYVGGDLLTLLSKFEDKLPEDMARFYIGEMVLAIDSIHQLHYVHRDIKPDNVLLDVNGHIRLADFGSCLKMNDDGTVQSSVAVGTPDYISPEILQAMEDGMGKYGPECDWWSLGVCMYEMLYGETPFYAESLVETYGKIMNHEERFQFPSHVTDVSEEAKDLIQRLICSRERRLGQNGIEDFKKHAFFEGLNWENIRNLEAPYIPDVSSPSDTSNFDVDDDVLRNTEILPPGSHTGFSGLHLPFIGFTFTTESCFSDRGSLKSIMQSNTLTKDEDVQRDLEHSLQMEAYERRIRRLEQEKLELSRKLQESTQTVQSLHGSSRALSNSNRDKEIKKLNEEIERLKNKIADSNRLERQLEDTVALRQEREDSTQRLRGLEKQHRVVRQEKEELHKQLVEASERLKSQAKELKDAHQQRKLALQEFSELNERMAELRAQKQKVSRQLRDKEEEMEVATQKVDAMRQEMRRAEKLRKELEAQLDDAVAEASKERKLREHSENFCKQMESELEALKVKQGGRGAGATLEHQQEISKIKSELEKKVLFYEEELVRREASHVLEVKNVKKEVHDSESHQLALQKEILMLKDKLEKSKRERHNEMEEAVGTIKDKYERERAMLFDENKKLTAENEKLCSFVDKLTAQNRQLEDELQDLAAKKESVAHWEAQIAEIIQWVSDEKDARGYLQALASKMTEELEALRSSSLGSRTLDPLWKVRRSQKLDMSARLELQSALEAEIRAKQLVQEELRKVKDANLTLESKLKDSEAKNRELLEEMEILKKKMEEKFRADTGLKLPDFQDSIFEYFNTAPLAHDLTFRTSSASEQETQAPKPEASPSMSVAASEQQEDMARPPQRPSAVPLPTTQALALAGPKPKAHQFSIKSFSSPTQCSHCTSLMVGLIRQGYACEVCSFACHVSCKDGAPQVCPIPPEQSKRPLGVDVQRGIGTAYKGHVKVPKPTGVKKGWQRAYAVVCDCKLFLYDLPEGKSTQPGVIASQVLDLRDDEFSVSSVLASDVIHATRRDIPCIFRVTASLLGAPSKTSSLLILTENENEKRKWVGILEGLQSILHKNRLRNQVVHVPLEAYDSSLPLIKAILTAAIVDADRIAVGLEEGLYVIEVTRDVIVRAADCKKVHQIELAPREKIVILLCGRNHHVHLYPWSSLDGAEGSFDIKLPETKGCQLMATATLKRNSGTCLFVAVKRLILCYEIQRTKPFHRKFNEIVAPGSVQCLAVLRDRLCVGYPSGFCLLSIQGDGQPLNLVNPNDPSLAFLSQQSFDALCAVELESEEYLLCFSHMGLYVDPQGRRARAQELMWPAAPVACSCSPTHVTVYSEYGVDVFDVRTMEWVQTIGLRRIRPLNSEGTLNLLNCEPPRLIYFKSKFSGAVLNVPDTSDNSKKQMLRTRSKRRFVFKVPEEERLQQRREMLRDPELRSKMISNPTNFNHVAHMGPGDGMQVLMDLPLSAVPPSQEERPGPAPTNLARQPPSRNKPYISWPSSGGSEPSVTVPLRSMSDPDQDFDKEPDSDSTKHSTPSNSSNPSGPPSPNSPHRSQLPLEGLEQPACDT
# [14] = biological target: Serine/threonine-protein kinase MRCK beta (Homo sapiens) (UniProt Q9Y5S2); conditions: at 1 µM
# [15] = biological target: Ribosomal protein S6 kinase alpha-5 (Homo sapiens) (UniProt O75582); conditions: at 0.1 µM
# [16] = biological target: Ribosomal protein S6 kinase alpha-5 (Homo sapiens) (UniProt O75582); conditions: at 1 µM
# [17] = biological target: Ribosomal protein S6 kinase alpha-4 (Homo sapiens) (UniProt O75676); conditions: at 0.1 µM
# Chain of Ribosomal protein S6 kinase alpha-4 (Homo sapiens) (O75676 whole entry, looked up): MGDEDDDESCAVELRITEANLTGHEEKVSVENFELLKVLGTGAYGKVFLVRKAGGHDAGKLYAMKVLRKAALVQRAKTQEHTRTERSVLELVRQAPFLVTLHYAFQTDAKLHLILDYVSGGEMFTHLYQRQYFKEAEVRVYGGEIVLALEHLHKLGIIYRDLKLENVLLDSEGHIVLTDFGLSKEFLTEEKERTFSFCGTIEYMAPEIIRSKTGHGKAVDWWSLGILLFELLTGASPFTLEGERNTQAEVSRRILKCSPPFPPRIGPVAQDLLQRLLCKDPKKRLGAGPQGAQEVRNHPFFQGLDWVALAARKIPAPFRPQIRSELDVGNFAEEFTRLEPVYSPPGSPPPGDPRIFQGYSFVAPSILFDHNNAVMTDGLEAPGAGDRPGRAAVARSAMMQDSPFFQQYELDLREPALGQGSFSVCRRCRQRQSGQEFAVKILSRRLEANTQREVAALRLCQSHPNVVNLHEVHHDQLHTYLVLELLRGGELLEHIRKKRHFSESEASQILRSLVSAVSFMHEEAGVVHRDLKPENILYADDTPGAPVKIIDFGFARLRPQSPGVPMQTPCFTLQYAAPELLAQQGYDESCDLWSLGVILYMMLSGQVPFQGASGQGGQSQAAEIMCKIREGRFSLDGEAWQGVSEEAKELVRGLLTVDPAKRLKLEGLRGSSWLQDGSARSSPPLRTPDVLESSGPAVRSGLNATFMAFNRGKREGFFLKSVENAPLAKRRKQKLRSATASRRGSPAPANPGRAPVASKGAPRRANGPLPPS
# [18] = biological target: Ribosomal protein S6 kinase alpha-4 (Homo sapiens) (UniProt O75676); conditions: at 1 µM
# [19] = biological target: Ribosomal protein S6 kinase beta-1 (Homo sapiens) (UniProt P23443); conditions: at 0.1 µM
# Chain of Ribosomal protein S6 kinase beta-1 (Homo sapiens) (P23443 whole entry, looked up): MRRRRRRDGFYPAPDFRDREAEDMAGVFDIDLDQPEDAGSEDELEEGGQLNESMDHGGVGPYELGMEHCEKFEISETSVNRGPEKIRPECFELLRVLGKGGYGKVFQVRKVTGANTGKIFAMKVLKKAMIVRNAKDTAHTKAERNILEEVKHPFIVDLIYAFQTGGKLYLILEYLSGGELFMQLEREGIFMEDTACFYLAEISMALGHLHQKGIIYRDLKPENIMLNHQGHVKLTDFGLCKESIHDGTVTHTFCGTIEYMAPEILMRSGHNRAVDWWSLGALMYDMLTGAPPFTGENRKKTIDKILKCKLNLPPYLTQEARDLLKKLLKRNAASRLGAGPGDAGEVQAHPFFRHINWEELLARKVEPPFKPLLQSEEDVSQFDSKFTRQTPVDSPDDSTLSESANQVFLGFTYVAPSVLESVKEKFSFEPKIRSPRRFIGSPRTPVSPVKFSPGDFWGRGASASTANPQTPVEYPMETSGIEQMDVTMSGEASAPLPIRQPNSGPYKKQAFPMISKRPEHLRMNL
# [20] = biological target: Ribosomal protein S6 kinase beta-1 (Homo sapiens) (UniProt P23443); conditions: at 1 µM
# Chain of RAC-beta serine/threonine-protein kinase (Homo sapiens) (P31751 whole entry): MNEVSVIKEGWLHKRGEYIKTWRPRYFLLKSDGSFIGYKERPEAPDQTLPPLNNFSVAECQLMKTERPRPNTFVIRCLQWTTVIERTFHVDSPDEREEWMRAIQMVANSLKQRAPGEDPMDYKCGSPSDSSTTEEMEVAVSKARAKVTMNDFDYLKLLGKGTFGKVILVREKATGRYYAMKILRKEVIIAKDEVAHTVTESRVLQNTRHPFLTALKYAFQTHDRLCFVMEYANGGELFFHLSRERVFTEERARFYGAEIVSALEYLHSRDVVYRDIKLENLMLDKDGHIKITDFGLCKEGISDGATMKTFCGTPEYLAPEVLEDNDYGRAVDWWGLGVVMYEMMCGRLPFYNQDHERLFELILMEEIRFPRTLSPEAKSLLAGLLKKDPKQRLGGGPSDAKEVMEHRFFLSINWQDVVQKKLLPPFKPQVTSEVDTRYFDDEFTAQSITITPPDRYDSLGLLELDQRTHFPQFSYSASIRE
# Chain of RAC-alpha serine/threonine-protein kinase (Homo sapiens) (P31749 whole entry): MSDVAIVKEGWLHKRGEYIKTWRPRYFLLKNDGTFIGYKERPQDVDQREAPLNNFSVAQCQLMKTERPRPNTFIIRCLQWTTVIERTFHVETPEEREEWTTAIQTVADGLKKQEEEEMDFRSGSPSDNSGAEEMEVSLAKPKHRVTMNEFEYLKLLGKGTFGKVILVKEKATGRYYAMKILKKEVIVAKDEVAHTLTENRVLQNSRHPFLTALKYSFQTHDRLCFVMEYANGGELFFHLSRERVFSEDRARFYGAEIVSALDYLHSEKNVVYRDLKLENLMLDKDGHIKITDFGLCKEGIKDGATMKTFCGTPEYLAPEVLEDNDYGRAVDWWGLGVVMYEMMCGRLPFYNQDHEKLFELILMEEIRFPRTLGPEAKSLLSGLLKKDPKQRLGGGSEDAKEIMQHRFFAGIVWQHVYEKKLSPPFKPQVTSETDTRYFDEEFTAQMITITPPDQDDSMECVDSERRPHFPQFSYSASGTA
SMILES,inhibition [1] [%],inhibition [2] [%],inhibition [3] [%],inhibition [4] [%],inhibition [5] [%],inhibition [6] [%],inhibition [7] [%],inhibition [8] [%],inhibition [9] [%],inhibition [10] [%],inhibition [11] [%],inhibition [12] [%],inhibition [13] [%],inhibition [14] [%],inhibition [15] [%],inhibition [16] [%],inhibition [17] [%],inhibition [18] [%],inhibition [19] [%],inhibition [20] [%]
C[C@@H](Oc1cc(-n2cnc3ccc(OCC4CCN(C)CC4)cc32)sc1C(N)=O)c1ccccc1Cl,0.75,0.38,1.73,2.79,0.98,3.81,4.28,9.48,10.8,9.71,3.98,9.1,1.18,1.35,4.97,7.75,3.23,7.58,2.88,6.79
COc1cc(Nc2ncc3c(C)nc(-c4cccc(C(F)(F)F)c4)n3n2)cc(OC)c1OC,0.55,0.77,1.62,1.52,1.12,1.21,1.33,4.77,3.66,6.59,-0.66,4.12,-1.16,-0.4,2.79,5.2,2.89,8.48,2.17,5.51
NS(=O)(=O)c1ccc(Nc2cc(-c3ccc(O)c(F)c3)n[nH]2)cc1,-3.05,-2.1,-3.37,-1.69,-3.06,-2.28,-2.35,-0.57,-9.14,-0.64,-0.79,0.17,0.18,0.15,-1.17,8.77,-0.21,8.93,-2.09,4.29
COc1ccc(C2=C(N3CCc4ccccc43)C(=O)NC2=O)cc1,0.6,0.96,2.65,1.87,1.01,2.72,8.72,8.49,27.9,20.3,-0.56,-0.21,1.1,0.12,4.26,3.53,2.26,3.24,1.91,3.41
COc1ccc2cc(-c3c(-c4ccncc4)nc(-c4ccc([S+](C)[O-])cc4C)n3C)ccc2c1 (stereo not given),-0.62,-0.09,-0.6,-0.29,0.09,1.08,2.06,-0.69,-2.36,-0.96,-1.8,1.91,0.22,1.15,-7.06,-6.22,-0.04,-0.04,0.21,0.05
COc1cccc(-n2cnc3c(N/N=C/c4ccncc4)ncnc32)c1,-4.15,-3.41,-3.57,-4.73,-4.17,-3.32,2.45,8.28,1.71,5.64,1.59,3.69,0.38,0.7,-0.31,1.02,2.44,3.95,-0.32,1.15
O=C1NC(=O)C(c2cccc(Cl)c2)=C1Nc1ccc(Cl)c(C(=O)O)c1,0.08,1.15,1.52,0.7,1.61,0.58,4.67,8.66,13.2,9.31,1.43,4.38,0.15,-0.05,3.03,2.1,2.51,2.85,0.51,1.96
CNC(=O)c1cncc(/C=C/c2c(C)cccc2C)c1,-2.43,-2.92,-3.43,-4.29,-2.01,-2.42,4.6,-0.29,1.47,-7.66,1.09,4.17,-0.27,-0.99,-1.22,-0.95,1.35,1.5,2.04,0.86
COc1ccc2ncn(-c3cc(O[C@H](C)c4ccccc4Cl)c(C(N)=O)s3)c2c1,-3.63,-2.95,-2.65,-2.8,-2.12,-1.2,-0.3,0.35,8.25,2.33,-0.38,1.13,0.7,3.24,2.21,1.33,3.9,2.99,0.38,2.8
CN(c1ccc(NC(=O)Nc2c(Cl)cccc2Cl)cc1)c1ccnc(Nc2cccc(CS(C)(=O)=O)c2)n1,0.48,1.09,0.5,2.1,3.21,-0.15,3.24,3.8,3.79,1.55,1.56,2.97,0.43,0.92,2.92,4.25,2.24,4.1,-1.3,2.4
CN(C)c1ccc2c(c1)/C(=C/Nc1ccc(S(N)(=O)=O)cc1)C(=O)N2,0.14,-0.46,0.75,1.06,2.06,1.85,3.15,5.15,0.97,8.73,0.22,4.01,1.12,2.85,3.06,4.05,1.96,3.55,0.19,3.09
C#Cc1cccc(Nc2ncnc3ccc(OCCCCNCCS(C)(=O)=O)cc23)c1,-2.83,-3.06,-0.89,-2.09,-1.57,-0.78,7.52,6.6,4.84,8.97,-0.05,7.35,0.55,1.44,2.74,1.8,3.12,3.4,2.59,3.29
NC(=O)c1ccc(Oc2nccc(-c3c(-c4ccc(F)cc4)ncn3C3CCNCC3)n2)cc1,1.54,3.25,2.45,1.86,3.04,7.31,4.21,7.44,-1.91,2.41,5.74,5.95,1.2,2.3,-2.57,-1.95,3.42,5.79,3.21,5.34
O=C(Nc1n[nH]c2nc(-c3ccc(O)cc3)c(Br)cc12)C1CC1,0.84,2.07,2.21,3.12,3.32,12.5,11.6,32.6,5.77,17.4,1.56,13.5,1.77,15.5,5.22,13.6,2.78,6.3,2.07,6.85
O=C(Nc1n[nH]c2cc(-c3cc(F)ccc3F)ccc12)C1CC1,0.77,0.09,1.23,1.89,1.03,2.68,2.61,3.76,1.22,6.2,-0.78,-3.13,-0.23,-0.47,1.91,1.12,1.8,3.08,1.01,1.58
CCc1nccc2c1nc(-c1nonc1N)n2CC,-0.45,0.43,0.34,1.71,0.28,0.55,-0.76,-2.13,-2.75,2.78,0.8,1.36,0.74,3.39,6.51,37.7,2.18,19.5,10.5,49.6
COc1cc(Nc2ncc3c(C)nc(-c4cccc(Oc5ccccc5)c4)n3n2)cc(OC)c1OC,0.97,1.22,0.47,1.85,1.02,1.43,1.19,-5.44,-0.36,-5.43,0.02,-0.11,0.97,1.86,8.17,7.74,0.96,2.98,1.98,3.01
CCN(CC)Cc1ccc(Nc2nccc(-c3cnn4ncccc34)n2)cc1,-2.02,-1.93,-2.76,-2.22,-1.29,-1.26,2.33,1.08,10.6,3.71,2.38,4.32,0.71,4.53,0.66,2.51,2.43,7.32,1.81,7.85
COc1cc2ncn(-c3cc(OCCc4ccccc4)c(C(N)=O)s3)c2cc1OC,0.55,0.01,1.52,0.89,1.12,-0.88,-2.45,-0.33,2.29,2.5,1.17,2.94,1.02,1.01,1.83,0.4,0.49,0.9,1.13,0.05
N#Cc1ccc(Oc2nccc(-c3c(-c4ccc(F)cc4)ncn3C3CCNCC3)n2)cc1,-0.06,0.41,0.99,3.57,2.37,2.2,-0.24,2.68,8.83,5.35,-6.56,-3.04,-1.06,0.02,1.54,-0.96,3.03,1.76,1.84,2.31
CCS(=O)(=O)c1ccc(OC)c(Nc2ncc(-c3cccc(-c4ccccc4F)c3)o2)c1,-0.24,-0.11,0.25,0.43,1.02,-0.29,1.94,-0.56,0.7,-0.85,-0.09,-0.52,0.66,1.36,0.09,1.42,0.74,1.94,0.15,1.18
Fc1ccc(-c2ncn(C3CCNCC3)c2-c2ccnc(Oc3ccc(Oc4ccccc4)cc3)n2)cc1,1.23,1.87,1.23,1.51,2.28,4.62,3.64,6.73,10.9,3.4,5.81,7.37,-0.26,1.5,10.2,11.9,2.53,5.09,2.41,4.57
Fc1ccc(-c2ncn(C3CCNCC3)c2-c2ccnc(Oc3ccc(F)c(F)c3)n2)cc1,-3,-3.59,-3.3,-2.56,-2.6,-1.9,-0.72,2.05,9.11,1.73,-3.08,-2.58,-0.68,-0.35,0.54,-0.7,3.37,4.69,0.73,0.63
NS(=O)(=O)c1ccc(N/N=C2\C(=O)Nc3ccc(-c4cnco4)cc32)cc1,-3.71,-3.3,-3.63,-1.8,-3.1,-0.96,-0.25,2.71,8.59,7.29,0.37,8.38,0.26,6.65,-1.59,-0.36,0.74,3.26,0.79,6.58
c1ccc(Oc2ccc(Nc3ncc(-c4ccccc4)o3)cc2)cc1,0.05,0.39,0.18,0.15,-0.09,1.21,2.54,0.81,2.37,2,-0.31,1.06,0.44,3.62,0.98,3.6,1.31,3.78,0.11,-0.31
Cc1ccc(NC(=O)c2ccoc2)cc1-c1ccc(C(=O)NCC2CC2)cc1,0.37,0.55,0.88,1.23,0.72,1.87,-0.54,1.27,3.35,-1.36,-2.51,-2.81,-0.56,-1.77,0.76,-1.39,1.78,-0.44,-0.57,-1.48
